Active and inactive are the calls of the source. How the source made its calls: active means hit-call score of the fitted dose curve at least 0.9, where 1 is the maximum; inactive means score below 0.9.
Read-out: Monokine induced gamma interferon (MIG), CXCL9 (gene 4283)
Experiment: BSK_3C_MIG: BioMAP Diversity Plus: 3C Assay for Monokine induced gamma interferon (MIG) Biomarker Activity (AID 2283021);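 on AC50: MIG protein level measured by immunoassay in the treated endothelial cultures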
Conditions: primary human endothelial cells (HUVEC); actives raise or lower the signal
Method: BSK_3C is a cell-based, multiplexed-readout assay that uses umbilical vein endothelium, a human vascular primary cell, with measurements taken at 24 hours after chemical dosing in a 96-well plate.BSK_3C_MIG is an assay component measured in the BSK_3C assay. It measures MIG antibody related to regulation of gene expression using ELISA technology.Data from the assay component BSK_3C_MIG was analyzed into 1 assay endpoint. This assay endpoint, BSK_3C_MIG, was analyzed with bidirectional fitting relative to DMSO as the negative control and baseline of activity. Using a type of binding reporter, gain or loss-of-signal activity can be used to understand changes in the signaling as they relate to the gene CXCL9. Furthermore, this assay endpoint can be referred to as a primary readout, because this assay has produced multiple assay endpoints where this one serves a signaling function. To generalize the intended target to other relatable targets, this assay endpoint is annotated to the cytokine intended target family, where the subfamily is chemotactic factor.
The levels of cell surface (or secreted, indicated by the prefix "s") biomarker endpoints were measured by ELISA. Overt cytotoxicity to cells in confluent adherent cultures (all systems other than the BT system) was assessed by measuring total protein levels using sulforhodamine B (SRB) staining in parallel cultures at the time of biomarker measurements, indicated as SRB endpoints. For proliferation assays for adherent cell types, individual cell types are cultured at sub-confluence and relative cell numbers quantified by SRB staining at time points optimized for each system (48 h: 3C and CASM3C systems; 72 h: BT and HDF3CGF systems; 96 h: SAg system). SRB was performed by staining cells with 0.1% SRB after fixation with 10% TCA and reading wells at 560 nm.Viability and proliferation of PBMC (T cells) was quantified by Alamar Blue reduction for the SAg and BT systems. For PBMC viability (referred to as PBMC Cytotoxicity within the assay endpoint names), cells were plated (75,000/well in a 96-well plate) and then chemical samples added for 1 h before addition of activators, SEB and TSST-1 (20 ng/mL final concentration each). Cells were incubated for 90 h. Then, Alamar Blue (20 uL/well) (Invitrogen, Cat DAL1100) was added for 6 h, and the plates were read with a fluorescence microplate reader at 546/580 nm (excitation/emission). For PBMC proliferation, cells were plated and activated as above but incubated for only 16 h prior to addition of Alamar Blue. Plates were read after 6 h.

| Structure (SMILES) | outcome | AC50 |
| --- | --- | --- |
| CCN(CC)C(=O)C(Cl)=C(C)OP(=O)(OC)OC | inactive | – |
| Oc1cccc(-c2ccccc2)c1 | inactive | – |
| CCOC(=O)CCN(SN(C)C(=O)Oc1cccc2c1OC(C)(C)C2)C(C)C | inactive | – |
| CC(C=O)Cc1ccc2c(c1)OCO2 (stereo not given) | inactive | – |
| CCOP(=S)(OCC)OP(=S)(OCC)OCC | inactive | – |
| O=S(=O)(c1ccc(Cl)cc1)c1cc(Cl)c(Cl)cc1Cl | inactive | – |
| Cc1cc(C)cc(C)c1 | inactive | – |
| CCOC(=O)CC(=O)CCl | inactive | – |
| Cc1cc(C(C)(C)c2ccc(O)c(C)c2)ccc1O | inactive | – |
| O=C(O)COc1cc(Cl)c(Cl)cc1Cl | inactive | – |
| Cc1ccccc1OP(=O)(Oc1ccccc1)Oc1ccccc1 | inactive | – |
| Cc1cc(Cl)ccc1N | inactive | – |
| CC(C)O.CC(C)O.OCCN(CCO)CCO.OCCN(CCO)CCO.[Ti] | inactive | – |
| Cc1c([N+](=O)[O-])c(C)c([N+](=O)[O-])c(C(C)(C)C)c1[N+](=O)[O-] | inactive | – |
| Oc1c(Br)cc(Br)cc1Br | inactive | – |
| CC(C)(COCC1CO1)COCC1CO1 (stereo not given) | inactive | – |
| CCOP(=S)(OCC)SCS(=O)(=O)C(C)(C)C | inactive | – |
| Nc1ccc(N)cc1 | inactive | – |
| O=[N+]([O-])c1cccc2ccccc12 | inactive | – |
| OC(Cc1ccccc1Cl)(Cn1cncn1)C1(Cl)CC1 (stereo not given) | inactive | – |

| Structure (SMILES) | outcome | AC50 |
| --- | --- | --- |
| Cc1ccc2nc3sc(=O)sc3nc2c1 | – | 8.57 µM (active) |
| C[C@]12CC[C@@H](O)C[C@@H]1CC[C@@H]1[C@@H]2CC[C@]2(C)C(=O)CC[C@@H]12 | inactive | – |
| Cc1cc(Cl)ccc1OC(C)C(=O)O (stereo not given) | inactive | – |
| O=S(=O)(C(Cl)(Cl)Cl)C(Cl)(Cl)Cl | – | 3.82 µM (active) |
| OCCCCO | inactive | – |
| OC(Cc1ccccc1Cl)(Cn1[nH]cnc1=S)C1(Cl)CC1 (stereo not given) | inactive | – |
| N#CCCC(Br)(C#N)CBr (stereo not given) | – | 12.7 µM (active) |
| Oc1c(Cl)cc(Cl)cc1Cl | inactive | – |
| COc1ccccc1N | inactive | – |
| CCCCCCCCCCCCN(C)C | inactive | – |
| [Cl][Sn]([c]1ccccc1)([c]1ccccc1)[c]1ccccc1 | – | 0.436 µM (active) |
| O=C(O)C1(c2ccc3c(c2)OC[C@H](Cc2ccc(-c4ccccc4)cc2)[C@H]3O)CCCC1 | – | 35.7 µM (active) |
| Oc1cc(Cl)c(Cl)cc1Cl | inactive | – |
| CCCCOC(=O)COC(=O)c1ccccc1C(=O)OCCCC | inactive | – |
| CCCCCCCCCCCCc1cccc(S(=O)(=O)O)c1 | inactive | – |
| CCC(C)(C#N)N=NC(C)(C#N)CC (stereo not given) | inactive | – |
| O=C(Cc1ccccc1)OCCc1ccccc1 | inactive | – |
| CC(C)(C)c1ccccc1O | inactive | – |
| Oc1ccc(Cc2ccc(O)cc2)cc1 | inactive | – |
| O=C1C=CC(=O)c2ccccc21 | – | 6.7 µM (active) |
